From PubChem
M4 PAM – human M4 muscarinic receptor positive allosteric modulators, primary screen, CHO-K1 cells, Fluo-8 calcium fluorescence; Muscarinic acetylcholine receptor M4 (Homo sapiens), P08173; CHO-K1 hM4/Gqi5, ACh EC20; 0% = ACh EC20, 100% = maximal ACh; activation, % at 3 µM; 360,000 tested, 0.4% active;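 active means activation above its plate's cutoff, the mean activation of sample wells plus 3 SD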
CHRM4 antagonist – human M4 muscarinic receptor antagonists, primary screen, CHO cells, Fluo-8 calcium fluorescence. CHO-hM4 cells, ACh EC80. inhibition, % at 3 µM. 360,000 tested, 0.73% active. AID 624125, 2012;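 active means inhibition above its plate's cutoff, the mean inhibition of sample wells plus 3 SD, cut at about 27% in these data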
CHRM1 antagonist – human M1 muscarinic receptor antagonists, primary screen, CHO-K1 cells, Fluo-8 calcium fluorescence, 1536-well. Muscarinic acetylcholine receptor M1 (Homo sapiens), P11229. CHO-K1 hM1, ACh EC80 antagonist. inhibition, % at 3 µM. 360,000 tested, 1.3% active;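 active means percent inhibition above its own plate's cutoff, namely the mean of that plate's compound wells plus 3 SD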;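 further: peak over basal fluorescence ratio during 140 s after agonist addition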
Target sequence (P11229 whole entry, looked up): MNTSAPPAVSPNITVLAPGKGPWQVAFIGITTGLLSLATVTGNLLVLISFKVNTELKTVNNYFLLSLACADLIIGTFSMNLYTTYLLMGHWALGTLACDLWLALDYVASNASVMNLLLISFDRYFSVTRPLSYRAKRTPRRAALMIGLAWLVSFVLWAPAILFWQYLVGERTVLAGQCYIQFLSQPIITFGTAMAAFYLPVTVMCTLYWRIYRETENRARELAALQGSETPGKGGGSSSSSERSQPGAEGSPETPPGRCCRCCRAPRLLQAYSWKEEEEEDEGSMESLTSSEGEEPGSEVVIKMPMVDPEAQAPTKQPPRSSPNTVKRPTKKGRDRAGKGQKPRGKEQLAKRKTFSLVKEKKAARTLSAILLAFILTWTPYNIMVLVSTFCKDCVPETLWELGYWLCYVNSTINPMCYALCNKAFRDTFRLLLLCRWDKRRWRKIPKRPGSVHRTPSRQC
M1 PAM – human M1 muscarinic receptor positive allosteric modulators, primary screen, CHO-K1 cells, Fluo-8 calcium fluorescence, 1536-well; Muscarinic acetylcholine receptor M1 (Homo sapiens), P11229; CHO-K1 hM1, ACh EC20; 0% = ACh EC20, 100% = maximal ACh; activation, % at 3 µM; 360,000 tested, 0.088% active; in the data active means activation above about 19%, passing the limit was not always enough
CHRM1 agonist – human M1 muscarinic receptor agonists, primary screen, Fluo-8 calcium fluorescence, CHO-K1 cells, HTS | Muscarinic acetylcholine receptor M1 (Homo sapiens), P11229 | CHO-K1 hM1, agonist mode; 0% DMSO, 100% acetylcholine EC100 | activation, % at 3 µM | 360,000 tested, 0.33% active | AID 588814, 2011;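 active means activation above the run's mean compound activation plus 3 SD, cut at about 16% in these data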;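 further: peak over basal fluorescence ratio within a 140 s kinetic read after compound addition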
M4 ag – human M4 muscarinic receptor agonists, primary screen, CHO-K1 cells, Fluo-8 calcium fluorescence. AID 624127, 2012. activation, % at 3 µM. CHO-K1 hM4/Gqi5; vehicle 0%, full acetylcholine response 100%. 360,000 tested, 0.14% active;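 active means activation above the run mean over all test wells plus 3 SD, cut at about 32% in these data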;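 further: peak over basal fluorescence ratio per well then scaled between controls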
Of the large screens only hits and unclear results are named; the others gave an inactive call. In the library only some 2.2% were active in any assay of this set; here they are far more common.

O=C(CSc1ccc2nnc(-c3cccnc3)n2n1)NCc1ccc2c(c1)OCO2	CHRM1 antagonist 63.8
CC(C)(C)c1[nH]nc2c1C(c1cccnc1)C(C#N)=C(N)O2 (configuration not stated)	none
O=C1CSC(c2ccccc2F)N1c1ccccc1F (configuration not stated)	none
CC(=O)Nc1cccc(-c2csc(C(O)c3ccc(F)c(F)c3)n2)c1 (configuration not stated)	none
CCOC(=O)c1ccc2c(c1)nc(SCC(=O)c1ccco1)n2CC	none
COc1ccc(NC(=S)N2CCN(Cc3cccc(F)c3)CC2)c(OC)c1	none
OC1(CC#CCN2CCCCC2)c2ccccc2-c2ccccc21	CHRM1 antagonist 54.7
O[C@H]1C[C@H](c2ccccc2)N(Cc2cccs2)C[C@@H]1n1cc(-c2ccc(F)cc2)nn1	none
Clc1ccc(-c2cn(-c3ccccc3)c3[n+]2CCS3)cc1	CHRM1 antagonist 58
COc1cc2c(cc1OC)C(=O)N1[C@H]3c4ccccc4OC[C@@H]3[C@H](c3ccccc3)[C@]1(C)C(=O)N2	none
CCc1ccccc1NC(=O)N1C2CCCC1CC(NC(=O)C(C)(C)C)C2 (configuration not stated)	CHRM1 antagonist 48
CCOC(=O)C1CCCN(c2nc3c(C)cccn3c(=O)c2/C=C(\C#N)C(=O)NCc2ccco2)C1 (configuration not stated)	CHRM1 antagonist 76, CHRM1 agonist 62
Cc1cc(C)c[n+](CC(=O)c2cc3ccccc3oc2=O)c1	CHRM1 antagonist 93.2
N/C(COc1ccc(Cl)cc1)=N\NS(=O)(=O)c1ccccc1	none
Cc1ccc(NN2C(=O)C=C(c3ccccc3)C2=O)cc1	CHRM4 antagonist 35
CC(C)C[C@@H](CO)N(Cc1ccccc1)S(=O)(=O)N(Cc1ccccc1)[C@@H](CO)CC(C)C	none
CSc1ccc(CN2CCC(Cc3ccccc3)CC2)cc1	CHRM4 antagonist 28, CHRM1 antagonist 50
Fc1ccccc1-c1csc(=Nc2cccnc2)n1CC1CCCO1 (configuration not stated)	none
C(C#CCCCCCCCCC[n+]1ccccc1)#CCCCCCCCCC[n+]1ccccc1	CHRM4 antagonist 92, CHRM1 antagonist 98
CCCCCn1nnc2c(=O)oc3ccccc3c21	M4 PAM 28.3
Cc1ccc(S(=O)(=O)N(C)C)cc1NC(=O)C(C)NC(C)c1cccs1 (configuration not stated)	none
CN(C)CC/C=C1/c2ccccc2CS(=O)(=O)c2ccccc21	CHRM1 antagonist 66
Cc1cccc(C(=O)NNC(=S)NC(=O)c2cccs2)c1	CHRM1 agonist 84, M4 ag 129
O=C(CCc1nc(-c2ccc(Cl)cc2)no1)NC1CCCC1	none
C#CCn1c(S(=O)(=O)Cc2ccc(F)cc2)nc(-c2ccccc2)c1-c1ccccc1	none
O=C(Nc1ccc(Cl)cc1)c1csc(-c2ccccc2)n1	M4 PAM 34
Cc1[nH]c2ccccc2c1C1=CC(=O)C=CC1=O	CHRM4 antagonist 45
CCc1ccc(-c2cc(C)no2)cc1S(=O)(=O)NCCN1CCC(C)CC1	none
O=C(NNC(=S)NC(=O)c1ccccc1Cl)c1cccc([N+](=O)[O-])c1	CHRM1 agonist 19.1
Cc1ccc(C)c(S(=O)(=O)N2CCC(c3nc4c(nnn4Cc4ccc5c(c4)OCCO5)c(=O)[nH]3)CC2)c1	CHRM4 antagonist 41.9
Cc1c(C(C)C)c(=O)n(-c2ccc(S(=O)(=O)NCc3ccccc3)cc2)n1C	CHRM1 antagonist 34
COc1ccc(Cl)cc1NC(=O)CN1CCC(n2nnc3ccccc32)CC1	none
O=C(C[n+]1ccc(C(=O)NCCCO)cc1)c1cccc(Br)c1	none
CCCCOc1ccc(S(=O)(=O)NC(=O)C2(C)CCN2C(=O)c2c(C)noc2C)cc1 (configuration not stated)	M4 PAM 19
Cc1ccc(S(=O)(=O)NC(=O)C2(C)CCN2C(=O)c2c(C)noc2C)cc1 (configuration not stated)	none
O=C(N/N=C1\C/C(=N\NC(=O)c2ccncc2)c2ccccc21)c1ccncc1	none
CC1CCCC(NC(=O)c2cccc(S(=O)(=O)N3CCOCC3)c2)C1C (configuration not stated)	M4 PAM 16
CNc1c([N+](=O)[O-])ncn1C	none
C=CCn1c(=S)[nH]c2cc(C(=O)Nc3ccc(F)cc3)ccc2c1=O	CHRM1 antagonist 22.6
Clc1ccc(-c2cn(-c3ccc(Cl)cc3)c3[n+]2CCCCC3)cc1	none
CN(C(=O)COC(=O)c1ccc(CN2CCCC2=O)cc1)c1ccccc1	CHRM1 antagonist 67.7
CN1CCC(NCCC(c2ccc(F)cc2)c2ccc(Cl)cc2)CC1 (configuration not stated)	none
Cc1ccc(NC(=O)COC(=O)CN2C(=O)NC3(CCCC3)C2=O)cc1F	none
CCSc1nc2sc3c(c2c(=O)n1C1CCCCC1)CCN(C)C3	none
CCN1CC(CN(C)Cc2cn(-c3ccc(C)cc3)nc2-c2ccc(F)cc2)CC1=O (configuration not stated)	none
Oc1ccc2ccccc2c1C=Nc1ccccc1Br	none
COc1ccc(CC(=O)Nc2cccc(-c3nnc(-c4cccc(C)c4)o3)c2)cc1OC	CHRM1 antagonist 38
CC(C)OCCCN(C)C1CCN(S(=O)(=O)c2csc(C(N)=O)c2)CC1	none
O=C1Nc2ccccc2O/C1=C\c1ccccc1	none
O=C(NCC(c1ccco1)N1CCCCC1)c1ccc(COc2ccc(Cl)cc2)cc1 (configuration not stated)	CHRM1 antagonist 79.5
CCN(CC)c1ccc(C2C(C(=O)OC(C)C)C(=O)CC(C)(O)C2C(=O)OC(C)C)cc1 (configuration not stated)	CHRM1 antagonist 30
CC1CC2(CCCCC2)N2C(=O)C(=O)c3cccc1c32 (configuration not stated)	CHRM1 agonist 17
COc1ccc(C2(C(=O)Nc3ccc(S(=O)(=O)Nc4nc(C)cc(C)n4)cc3)CCCC2)cc1OC	none
COc1cccc(C2SCC(=O)N2c2ccc(Br)cc2)c1OC (configuration not stated)	CHRM4 antagonist 65.7, CHRM1 antagonist 73.6
CC1(C)CN(c2ccc(N3CC(C)(C)C3=O)cc2)C1=O	none
CCOC(=O)c1c(-c2ccccc2)csc1NC(=O)/C(C#N)=C/c1ccc(O)c(OC)c1	CHRM1 agonist 16.7
CC(C)=CC(=O)OCC(=O)Nc1cc(C)ccc1C	none
O=C(NNC(=S)NC(=O)c1ccc(Br)cc1)c1cccc([N+](=O)[O-])c1	CHRM1 agonist 35.5
COc1ccc(/C=C2/SC(=S)N(Cc3ccccc3)C2=O)cc1O	none
CN1C2CCC1CC(OC(c1ccccc1)c1ccccc1)C2 (configuration not stated)	CHRM4 antagonist 99 (no result: CHRM1 antagonist, M1 PAM, CHRM1 agonist)
CNC(=O)c1cn2c3c(ccc(Cl)c3c1=O)OC(C)C2 (configuration not stated)	none
